Cycloheximide cs – Cycloheximide Counterscreen for Small Molecule Inhibitors of Shiga Toxin; cell reporter, cycloheximide protein synthesis inhibition counterscreen; max response, %; actives 12% (n = 300,000); AID 2314, 2010; in the data active = max response mostly above about 13%, no sharp cut-off; inactive = mostly below about 14%; note: read at 38.3 µM for the half of the compounds with a filed dose; 0% is about no effect
TbPYK inhibitor – qHTS of Trypanosoma Brucei Inhibitors | pyruvate kinase (Trypanosoma brucei), Q57TT1 | TbPYK enzyme, Kinase-Glo Plus ATP luminescence, 45 min | Potency, µM (titrated, usually from 76.8 µM), inactives show at the top dose activity, negative = inhibition, most hits filed as inhibitors | actives 0.12% (n = 410,000) | AID 624173, 2012; note: potency is the fitted concentration of half-maximal effect; % is set by controls: 0 for no effect and ±100 for the full control effect; nearly all actives have a fitted effect of over 50% in size
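TbPYK + substrate in 50 mM TEA pH 7.2, 100 mM KCl, 10 mM MgCl2, 0.05% BSA, 0.01% Tween-20; cpd pinned; ADP 130 uM final; 45 min RT; Kinase-Glo Plus 10 min; luminescence endpoint.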
Shiga inhibitor – A qHTS for Small Molecule Inhibitors of Shiga Toxin; Vero cells, Shiga toxin protein synthesis inhibition reporter; actives 9.2% (n = 290,000); inhibition, % at 38.7 µM; in the data active = inhibition mostly above about 28%, no sharp cut-off; inactive = mostly below about 43%; note: 0% is about no effect
Giardia FBPA inh – qHTS Assay for Inhibitors of Fructose-1,6-bisphosphate Aldolase from Giardia Lamblia; Potency, µM (titrated, usually from 59.6 µM), for inactives: at the top dose activity, negative = inhibition, usual class: inhibitors; AID 2451, 2010; actives 0.71% (n = 290,000); purified Giardia FBPA; A8B2U2; note: potency is the fitted concentration of half-maximal effect; % is set by controls: 0 for no effect and ±100 for the full control effect; nearly all actives have a fitted effect of over 55% in size
Target sequence (A8B2U2 whole entry, looked up): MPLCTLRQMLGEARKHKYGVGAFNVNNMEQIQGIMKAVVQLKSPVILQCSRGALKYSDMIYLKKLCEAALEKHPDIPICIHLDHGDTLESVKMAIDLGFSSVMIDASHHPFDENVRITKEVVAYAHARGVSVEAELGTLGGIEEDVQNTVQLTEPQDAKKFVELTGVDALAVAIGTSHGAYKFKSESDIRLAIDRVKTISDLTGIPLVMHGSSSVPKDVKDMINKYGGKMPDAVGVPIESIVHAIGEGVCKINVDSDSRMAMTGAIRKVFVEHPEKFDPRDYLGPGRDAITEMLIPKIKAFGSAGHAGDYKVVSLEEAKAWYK
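Giardia FBPA (40 nM reagent) was preincubated 10 min at RT with compound (up to 57.5 uM final), then substrate plus GAPDH/TPI/NAD/arsenate coupling system with diaphorase/resazurin was added; resorufin fluorescence (525/598 nm) was read after 20 min.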
Sm TGR block – qHTS Assay for the Inhibitors of Schistosoma Mansoni Peroxiredoxins | Schistosoma mansoni thioredoxin glutathione reductase (TGR), Q962Y6 | purified TGR, DTNB reduction, TNB absorbance 405 nm | Potency, µM (highest dose often 114 µM), inactives show at the highest dose activity change, negative = inhibition, usual class: inhibitors | actives 3% (n = 360,000); note: potency is the fitted concentration of half-maximal effect; % is set by controls: 0 for no effect and ±100 for the full control effect; nearly all actives have a fitted effect of over 60% in size
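First, TGR (20 nM dispensed) and NADPH were mixed with compound. Second, a 15 min room-temperature incubation followed. Third, further NADPH and then DTNB were added to start the reaction. Finally, TNB absorbance was monitored kinetically.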
LmPK inh – qHTS Assay for Inhibitors of Leishmania Mexicana Pyruvate Kinase (LmPK) | Q27686 | purified LmPK, Kinase-Glo ATP luminescence, 1 h | Potency, µM (highest dose often 57.5 µM), for inactives: top-dose activity change, negative = inhibition, actives largely listed as inhibitors | actives 0.37% (n = 290,000) | AID 1721, 2009; note: potency is the fitted concentration of half-maximal effect; % is set by controls: 0 for no effect and ±100 for the full control effect
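Kinase-Glo luminescence read after 1 h RT reaction of 0.1 nM LmPK with 0.5 mM PEP and 0.1 mM ADP. Activity scaled between uninhibited and enzyme-free controls.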
Active calls of the source: *; ? = inconclusive; . = no result given; [ ] = remark or other dose. Many of the other results were omitted from the sample, so hits are more common in it than they were. Unless noted, calls come from the whole dose curve; as a rule, active = well fitted curve in the direction sought with a large enough effect; inconclusive = small, poorly fitted or top-dose-only effect, or another doubt; inactive = no such curve, though single readings can be large; an effect the other way counts as inactive or inconclusive.

SMILES	Cycloheximide cs	TbPYK inhibitor	Shiga inhibitor	Giardia FBPA inh	Sm TGR block	LmPK inh
CC(=O)c1ccc(NC(=S)NC(=O)/C=C/c2ccccc2)cc1	23.7*	-8.0%	38.3*	0.9%	12.6%	-1.6%
O=C(CCCn1ccc2cc(S(=O)(=O)N3CCCC3)ccc21)NCc1ccc(Cl)cc1	.	26.2%	.	.	6.5%	.
CCCCN(CC)C(=O)CSc1nc2n[nH]c(C)c2c(=N)n1-c1ccc(CC)cc1	.	1.2%	.	.	9.0%	.
CCOc1ccccc1CNC(=O)c1ccc(NC(=O)N2CCSc3ncccc32)cc1	.	-2.4%[15.4 µM]	.	.	0.4%	.
CCSc1nnc(NC(=O)c2cc3c(s2)CCCC3)s1	25.2	1.4%	10.9	1.5%	1.0%	8.4%
O=C1NC(=Nc2ccccc2)S/C1=C/c1cccs1	40.7*	2.5%	69.4*	3.6%	-0.5%	5.6%[11.5 µM]
Nc1ncn(-c2ncc(C(F)(F)F)cc2Cl)n1	-1.6	2.7%	-5.1	3.2%	6.5%	1.1%
COc1ccc(C(=O)Nc2ccccc2C(=O)N/N=C/c2ccco2)cc1	41.3*	?	54.7*	-4.4%	2.7%	25.1µM*
O=C(NCC(=O)N1CCN(c2ccccc2F)CC1)c1ccc(Br)o1	.	-0.7%	.	.	2.6%	.
C=CCNC(=S)Nc1cc(C)ccn1	18.1	-2.4%	21.3	-9.5%	-7.1%	-0.1%
O=C(COC(=O)C12CC3CC(CC(Cl)(C3)C1)C2)NCc1ccco1	-4.1	.	-9.1	.	.	.
CC(=O)COc1ccc2c(c1C)O/C(=C\c1ccco1)C2=O	82.4*	3.5%	127.3*	-1.1%	20µM*	6.0%
COc1ccccc1N1CCN(Cc2cc(Br)c(O)c3ncccc23)CC1	-4.5	-2.1%	-13.9	?	3.16µM*	9.1%
C#CCn1c(=NC(=O)c2ccc(Br)s2)sc2cc(NC(C)=O)ccc21	3.9	-2.6%	9.6	8.2%	-5.3%	1.6%
CCOc1ccc2nc(N3CCCC(C(=O)NCCCN4CCCCC4)C3)sc2c1 (stereo not drawn)	19.7*	-1.1%	35.8*	.	-8.7%	-12.8%
CC(=O)N(c1ccccc1)c1nc2ccccc2s1	.	3.5%	.	.	.	.
Cc1ccc(C)c(C(=O)CCC(=O)N2CCN(c3ncccn3)CC2)c1	35.6*	12.1%	37.8*	1.2%	12.9%	-3.3%
Cc1ccc(NC(=O)Cn2ccn(-c3ccccc3)c(=O)c2=O)cc1	.	0.0%	.	.	4.7%	.
COc1ccc2nc(NC(=O)c3nc(S(=O)(=O)Cc4ccccc4F)ncc3Cl)sc2c1	.	4.5%	.	.	-12.1%	.
COC(=O)c1c(-c2ccco2)csc1NC(=O)C1CC=CCC1C(=O)O (stereo not drawn)	18.9	-7.5%	31.1	-1.9%	44.7µM*	6.9%
CC1CCc2c(sc3nnn(CC(=O)Nc4ccccc4Cl)c(=O)c23)C1 (stereo not drawn)	.	2.7%	.	.	8.7%	.
Fc1ccc(/C=N/Nc2ccccn2)cc1	62.4*	0.4%	67.7*	-6.7%	-3.6%	-13.4%
Cc1ccc2oc(-c3ccc(NC(=O)c4ccncc4)cc3O)nc2c1	28.6*	4.8%	44.4*	1.6%	4.0%	7.4%
O=C(Cc1nc2ccccc2[nH]1)N/N=C/c1ccccc1	2.6	2.7%	2.1	1.0%	-12.2%	-2.4%
CN(C)CCCNC(=O)c1cc2sc3ccccc3c2s1	10.0	-0.4%	10.5	-6.1%	6.3%	6.5%
SMILES	Cycloheximide cs	TbPYK inhibitor	Shiga inhibitor	Giardia FBPA inh	Sm TGR block	LmPK inh
Cc1ccc(-c2nc3c4ccccc4n(CC(=O)N4CCN(c5ccccc5F)CC4)c(=O)n3n2)cc1	.	-0.1%	.	.	-0.4%	.
O=C(CC1C(=O)NCCN1Cc1ccccc1C(F)(F)F)NC1CCCC1 (stereo not drawn)	-1.1	-5.8%	6.2	-19.3%	39.8µM*	-4.1%
COC(=O)CSCc1nc(-c2ccc(C(=O)OC)cc2)oc1C	.	1.8%	.	.	-1.1%	.
O=C(NCCc1cccs1)C1CC(c2ccc([N+](=O)[O-])cc2)=NO1 (stereo not drawn)	59.4*	-1.2%	77.4*	5.0%	-5.8%	-4.0%
Cc1c(N=Cc2ccc(-c3ccc(Cl)cc3)o2)c(=O)n(-c2ccccc2)n1C	-5.2	7.2%	11.3	-2.0%	3.2%	-2.2%
Cc1cccc(C)c1OCC(=O)NCC1(N(C)C)CCCCC1	.	0.6%	.	.	-2.7%	.
CCOc1ccc(NC(=O)c2c(NC(=O)Cc3ccccc3)sc3c2CCCC3)cc1	.	4.1%	.	.	-11.1%	.
O=C(CSc1nc(=O)n(Cc2ccccn2)c2c1CCC2)Nc1ccccc1	-1.4	0.9%	4.3	.	6.2%	.
COc1ccccc1Cc1c(-c2ccc(OC)c(OC)c2)nc2c(Cl)cc(C(F)(F)F)cn12	.	-8.0%	.	.	.	.
Cc1ccc(OCC(=O)Nc2cc(C(C)(C)C)on2)cc1C	-1.8	0.9%	-12.4	.	-18.4%	-7.6%
Cc1cc(C)cc(Oc2coc3c(CN(C)C)c(O)ccc3c2=O)c1	-1.8	-0.8%	4.0	6.3%	10.7%	-13.6%
CC(C)C(=O)Nc1ccc(NC(=O)c2cccnc2)cn1	7.9	3.1%	29.6	0.5%	14.7%	-0.3%
C=CCSc1nnc(-c2cccnc2)o1	15.0*	0.8%	22.0*	-1.1%	?	-4.2%
CCOC(=O)C1(CCc2ccccc2)CCN(C(=O)CN2CCOC2=O)CC1	21.0*	-11.0%	46.2	1.9%	5.3%	4.9%
COC(=O)c1ccc(Nc2nc(-c3ccc(C)cc3)nc3ccccc23)cc1	.	5.9%	.	.	16.8%	.
COc1ccc(C(=O)NC(=S)SCC(=O)O)cc1	14.9*	-19.4%	26.5*	?	?	-5.4%
CCCn1c(=O)c2sccc2n2c(CCCC(=O)N3CCN(c4ccccc4OC)CC3)nnc12	.	-5.8%	.	.	4.5%	.
CCOC(=O)c1cnc(SCc2cccc3ccccc23)nc1N	4.3	4.5%	-10.4	-4.0%	-9.0%	1.1%
COc1ccc(-c2oc3ccc(N4CCOCC4)cc3c2/C=C/c2ccc(OC)c(OC)c2)cc1	11.7*	0.2%	29.6*	1.1%	-10.5%	-1.9%
Cc1ccc(C)c(N(CC(=O)N2CCCC2)S(C)(=O)=O)c1	-0.9	4.3%	-6.4	9.1%	-4.9%	-3.0%
Cc1ccccc1-c1cc(C(=O)Nc2nc3c(s2)CCCC3)c2ccccc2n1	11.5	-9.3%	42.9	-1.8%	-17.7%	-3.6%
CCOC(=O)C(C)Sc1ncc(-c2ccccc2)cn1 (stereo not drawn)	58.0*	-2.4%	70.2*	3.8%	1.9%	-0.6%
